# Reference: PubChem BioAssay (NCATS)
# Where “and” joins values, the source holds several entries; their conditions need not be identical. Equal entries are not always repeated. Results filed as inconclusive are left out. Entries that show only a call come without a potency. Calls of active or inactive are those of the source. Unless noted, calls come from the whole dose curve; as a rule, active = well fitted curve in the direction sought with a large enough effect; inconclusive = small, poorly fitted or top-dose-only effect, or another doubt; inactive = no such curve, though single readings can be large; an effect the other way counts as inactive or inconclusive.
# Assays:
# [1] = target: Cytochrome P450 3A4 (Homo sapiens) (UniProt P08684); test: qHTS Assay for Inhibitors and Substrates of Cytochrome P450 3A4 (AID 884); conditions: recombinant CYP3A4, Luciferin-PPXE luminescence; series mostly up to 57.1 µM; note: nearly all actives have a fitted effect of over 50% in size; note: potency is the fitted concentration of half-maximal effect
# Summary of the method: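 20 nM human CYP3A4 with 25 uM Luciferin-PPXE (at KM) in 200 mM KPO4, preincubated 10 min with compound; NADPH regeneration started a 60 min RT reaction. Luciferin detected by luminescence, normalized to 57 uM ketoconazole as full inhibition.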
# [2] = MultiTox-Fluor Cytotoxicity Assay - LYMP1-002 - Dead Cells (AID 960); conditions: LYMP1-002 lymphoblastoid cells, dead-cell protease fluorescence; series mostly up to 46.1 µM; note: nearly all actives have a fitted effect of over 60% in size; note: potency is the fitted concentration of half-maximal effect
# Summary of the method: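 LYMP1-002 cells 2500/well; 5 hr 37 C pre-incubation; compound 16 hr 37 C; MultiTox-Fluor reagent 60 min RT; dead-cell fluor Ex/Em 485/520. Norm. to DMSO (0%) vs 15 uM tetraoctylammonium bromide (100%); Hill AC50.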
# [3] = Cell Viability - LYMP2-005 (AID 967); conditions: LYMP2-005 lymphoblastoid cell viability; series mostly up to 92.2 µM; note: potency is the fitted concentration of half-maximal effect
# Summary of the method: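 Human lymphoblastoid LYMP2-005 cells, 2,500 per well in complete medium, rested 5 h at 37C then compound-treated 24 h at 37C. Intracellular ATP read by CellTiter-Glo luminescence after 30 min at room temperature; AC50 from Hill-equation fits of concentration-response data.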
# [4] = target: Thyroid hormone receptor beta (Homo sapiens) (UniProt P10828); test: qHTS assay for small molecule agonists of thyroid hormone receptor beta signaling (AID 588545; calls by dose curve); conditions: TR-UAS-bla GripTite HEK 293, beta-lactamase ratio, agonist mode, 18 h, percent of T3 response, DMSO as zero; series mostly up to 76.7 µM
# Summary of the method: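 HEK 293 TR-UAS-bla; agonist mode; 18 hrs, 37 C; CCF4, ex 405/em 460 and 530 nm; norm. T3 10 nM = 100%, DMSO = 0%; Hill fit → EC50, efficacy.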
# [5] = qHTS assay for small molecule disruptors of the mitochondrial membrane potential - 1 hr assay (AID 651754; calls by dose curve; note: nearly all actives have a fitted effect of over 35% in size; note: potency is the fitted concentration of half-maximal effect); conditions: series mostly up to 92.2 µM
# Summary of the method: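 HepG2, 2,000 cells/well, overnight attachment; cpd or DMSO 1 hr, 37C/5% CO2; Mito-MPS dye 30 min, 37C; fluorescence monomer (490/535) and aggregate (540/590).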
# [6] = qHTS assay for environmental chemicals that activate the Aryl hydrocarbon Receptor (AhR) signaling pathway (AID 651777); conditions: 1A2-DRE human hepatoma cells, luciferase, 24 h; activation: active compounds read high; note: nearly all actives have a fitted effect of over 15% in size
# Summary of the method: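 AhR activation is scored as a rise in luciferase from a stable DRE–CYP1A2 promoter construct in human hepatoma cells. Treatment lasts 24 hr at 37 C; detection uses One-Glo after 30 min at room temperature.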
# [7] = target: Nuclear receptor ROR-gamma (Homo sapiens) (UniProt P51449); test: qHTS assay for small molecule antagonists of the retinoid-related orphan receptor gamma (ROR-gamma) signaling pathway (AID 651802); conditions: ROR-gamma antagonist cell reporter assay; series mostly up to 92.2 µM; note: nearly all actives have a fitted effect of over 60% in size; note: potency is the fitted concentration of half-maximal effect
# Summary of the method: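 CHO, TET-inducible ROR + RORE-LUC reporter, 1536-well qHTS. Compound pinned, doxycycline added, 16hr 37C/5% CO2. ONE-Glo, 30 min RT, luminescence; signal drop scored as antagonism.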
# [8] = Cell Viability - LYMP2-012 (AID 982); conditions: LYMP2-012 lymphoblastoid cell viability qHTS; series mostly up to 92.2 µM;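 note: cellular ATP by luciferase luminescence where a drop means cytotoxicity; cells exposed to compound for one day before reading; nearly all actives have a fitted effect of over 55% in size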; note: potency is the fitted concentration of half-maximal effect
# [9] = target: Nuclear receptor subfamily 1 group I member 2 (Rattus norvegicus) (UniProt Q9R1A7); test: qHTS assay for small molecule activators of the rat pregnane X receptor (rPXR) signaling pathway (AID 651751; call rule not given here); conditions: rPXR reporter cells, luciferase (One-Glo), 24 h
# [10] = Cell Viability - LYMP2-001 (AID 921); conditions: LYMP2-001 lymphoblastoid cell viability; series mostly up to 92.2 µM; note: nearly all actives have a fitted effect of over 70% in size; note: potency is the fitted concentration of half-maximal effect
# Summary of the method: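 Human lymphoblastoid LYMP2-001 cells, 2500 per well, in complete medium, treated 24 h at 37 C. Viability from cellular ATP by CellTiter-Glo luminescence; AC50 from Hill-equation fits of qHTS concentration-response.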
# [11] = Cell Viability - LYMP2-008 (AID 980); conditions: LYMP2-008 lymphoblastoid cell viability, qHTS; series mostly up to 92.2 µM; note: nearly all actives have a fitted effect of over 60% in size; note: potency is the fitted concentration of half-maximal effect
# Summary of the method: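 qHTS, human lymphoblastoid line, 2500 cells/well; 5 hr preincubation, 24 hr compound, 37 C. CellTiter-Glo ATP luminescence. AC50 via Hill equation. Tetraoctylammonium bromide positive control.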
# [12] = Cell Viability - LYMP2-016 (AID 984); conditions: LYMP2-016 lymphoblastoid cell viability, qHTS; series mostly up to 92.2 µM;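 note: cells exposed to compound for 24 hours at 37 °C; nearly all actives have a fitted effect of over 55% in size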; note: potency is the fitted concentration of half-maximal effect
# Summary of the method: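 Human lymphoblastoid LYMP2-016 cells, 2500 per well, treated with compounds for 24 h at 37 C. Viability read as intracellular ATP by CellTiter-Glo luminescence after 30 min at room temperature; AC50 from Hill fits of concentration-response.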
# [13] = Cell Viability - LYMP2-018 (AID 985); conditions: LYMP2-018 lymphoblastoid cells, viability (qHTS); series mostly up to 92.2 µM;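 note: compound exposure lasted 24 hr at 37 °C; nearly all actives have a fitted effect of over 50% in size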; note: potency is the fitted concentration of half-maximal effect
# Summary of the method: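 Luminescent ATP signal (CellTiter-Glo, read after 30 min at room temperature) reports viable cells after 24 hr compound treatment at 37 C. Concentration-response data were fitted to the standard Hill equation for AC50.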
# [14] = Cell Viability - LYMP2-020 (AID 986); conditions: series mostly up to 92.2 µM; note: nearly all actives have a fitted effect of over 55% in size; note: potency is the fitted concentration of half-maximal effect
# Summary of the method: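 Luminescent ATP signal (CellTiter-Glo, 30 min at room temperature) is the read-out after 24 h compound treatment of lymphoblastoid cells at 37 C. AC50 values come from Hill-equation fits across concentrations.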
# [15] = Cell Viability - LYMP2-022 (AID 987); conditions: LYMP2-022 lymphoblastoid cell viability; series mostly up to 92.2 µM; note: nearly all actives have a fitted effect of over 55% in size; note: potency is the fitted concentration of half-maximal effect
# Summary of the method: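 qHTS: human lymphoblastoid cells 2500/well; 5 hr 37 C; cpd added; 24 hr 37 C; CellTiter-Glo, 30 min RT; luminescence. AC50 via Hill fit; tetraoctylammonium bromide positive ctrl.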
# [16] = Cell Viability - LYMP2-024 (AID 988); conditions: LYMP2-024 lymphoblastoid cell viability; series mostly up to 92.2 µM; note: nearly all actives have a fitted effect of over 60% in size; note: potency is the fitted concentration of half-maximal effect
# Summary of the method: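 Steps: seed 2500 cells/well, 5 hr 37 C; add compound, 24 hr 37 C; add CellTiter-Glo, 30 min room temperature; read luminescence. AC50 derived by Hill modelling of concentration-dependent ATP loss.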
# [17] = qHTS assay for small molecule antagonists of the retinoid-related orphan receptor gamma (ROR-gamma) signaling pathway - cell viability counter screen (AID 720652; active = well fitted curve in the direction sought with a large enough effect in the repeat runs; an effect the other way counts as inactive or inconclusive;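 note: compound exposure lasted 16 hr before ATP read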; note: potency is the fitted concentration of half-maximal effect); conditions: RORgamma reporter cell line viability counter screen; series mostly up to 92.2 µM
# Summary of the method: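 Luminescence from CellTiter-Glo after 30 min at room temperature reported cellular ATP as the cytotoxicity measure. Cells were the CHO reporter line with doxycycline-induced ROR-gamma expression, exposed to compound for 16 hr at 37 C.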
# [18] = qHTS assay for small molecule agonists of the antioxidant response element (ARE) signaling pathway measured by Nrf2-dependant transcriptional activity (AID 720636; active = well fitted curve in the direction sought with a large enough effect in the repeat runs; an effect the other way counts as inactive or inconclusive;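 note: HepG2 cells with an ARE-driven luciferase reporter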); conditions: ARE-luc HepG2, Nrf2 luciferase reporter, 16 h; series mostly up to 92.4 µM
# Summary of the method: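 First, ARE-luc HepG2 cells attached for 6 hr at 37 C in 1% dialyzed FBS medium. Next, compound or DMSO was added and incubated 16 hr. Finally, ONE-Glo reagent was added and luminescence measured after 30 min.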
# [19] = qHTS assay for small molecule activators of the human pregnane X receptor (PXR) signaling pathway (AID 720659; call rule not given here); conditions: DPX-2 HepG2 CYP3A4-luciferase, 24 h; series mostly up to 92.3 µM
# Chain of Nuclear receptor ROR-gamma (Homo sapiens) (P51449 whole entry, looked up): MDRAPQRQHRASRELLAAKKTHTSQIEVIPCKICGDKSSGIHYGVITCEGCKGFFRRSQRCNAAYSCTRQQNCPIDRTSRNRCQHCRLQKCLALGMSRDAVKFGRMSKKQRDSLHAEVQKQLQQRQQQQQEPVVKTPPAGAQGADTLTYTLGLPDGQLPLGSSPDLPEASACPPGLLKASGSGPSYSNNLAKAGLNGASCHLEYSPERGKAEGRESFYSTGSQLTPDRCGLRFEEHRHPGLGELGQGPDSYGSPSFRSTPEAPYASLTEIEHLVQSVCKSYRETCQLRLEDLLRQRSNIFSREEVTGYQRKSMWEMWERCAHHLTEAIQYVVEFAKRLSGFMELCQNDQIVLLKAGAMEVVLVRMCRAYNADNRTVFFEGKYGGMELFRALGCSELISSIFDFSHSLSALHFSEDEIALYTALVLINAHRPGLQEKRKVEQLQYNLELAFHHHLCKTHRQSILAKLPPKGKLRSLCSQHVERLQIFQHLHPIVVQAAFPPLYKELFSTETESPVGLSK
# Chain of Thyroid hormone receptor beta (Homo sapiens) (P10828 whole entry, looked up): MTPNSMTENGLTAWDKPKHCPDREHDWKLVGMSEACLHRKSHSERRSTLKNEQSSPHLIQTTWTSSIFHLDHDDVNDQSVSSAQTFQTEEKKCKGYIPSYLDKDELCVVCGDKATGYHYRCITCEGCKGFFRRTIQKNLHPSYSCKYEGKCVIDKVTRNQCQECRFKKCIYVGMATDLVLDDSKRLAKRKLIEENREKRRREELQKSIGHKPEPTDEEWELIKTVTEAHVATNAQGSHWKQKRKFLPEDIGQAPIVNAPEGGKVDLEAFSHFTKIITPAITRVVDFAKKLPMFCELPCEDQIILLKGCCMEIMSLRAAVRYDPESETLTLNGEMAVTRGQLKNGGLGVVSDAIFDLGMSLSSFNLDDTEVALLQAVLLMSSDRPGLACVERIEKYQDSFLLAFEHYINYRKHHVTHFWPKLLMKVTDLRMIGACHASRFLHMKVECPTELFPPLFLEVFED
# Chain of Nuclear receptor subfamily 1 group I member 2 (Rattus norvegicus) (Q9R1A7 whole entry, looked up): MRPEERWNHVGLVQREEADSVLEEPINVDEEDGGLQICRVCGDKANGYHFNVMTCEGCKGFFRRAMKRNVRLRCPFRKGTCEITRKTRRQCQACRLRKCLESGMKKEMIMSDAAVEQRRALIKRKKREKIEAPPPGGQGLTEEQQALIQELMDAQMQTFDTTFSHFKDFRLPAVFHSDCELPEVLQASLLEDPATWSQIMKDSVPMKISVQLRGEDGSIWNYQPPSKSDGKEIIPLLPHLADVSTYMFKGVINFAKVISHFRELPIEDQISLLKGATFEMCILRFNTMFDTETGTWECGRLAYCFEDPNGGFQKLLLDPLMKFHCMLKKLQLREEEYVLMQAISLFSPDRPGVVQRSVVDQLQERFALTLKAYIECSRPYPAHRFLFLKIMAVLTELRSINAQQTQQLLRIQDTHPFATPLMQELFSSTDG
# Chain of Cytochrome P450 3A4 (Homo sapiens) (P08684 whole entry, looked up): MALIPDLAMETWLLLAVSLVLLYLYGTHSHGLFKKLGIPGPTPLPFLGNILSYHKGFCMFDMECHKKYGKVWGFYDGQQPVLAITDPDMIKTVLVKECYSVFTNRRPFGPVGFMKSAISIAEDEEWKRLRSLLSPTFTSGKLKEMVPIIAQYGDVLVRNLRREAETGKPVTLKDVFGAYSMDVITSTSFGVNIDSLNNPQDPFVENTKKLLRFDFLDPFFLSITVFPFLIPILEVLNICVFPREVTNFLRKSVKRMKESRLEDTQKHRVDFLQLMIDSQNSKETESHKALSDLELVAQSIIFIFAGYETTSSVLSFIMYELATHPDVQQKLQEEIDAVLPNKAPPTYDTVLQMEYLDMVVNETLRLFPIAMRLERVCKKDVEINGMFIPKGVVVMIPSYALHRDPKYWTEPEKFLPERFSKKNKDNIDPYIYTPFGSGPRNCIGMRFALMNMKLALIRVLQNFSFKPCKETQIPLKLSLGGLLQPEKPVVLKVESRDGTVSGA
SMILES,Potency [1],Potency [2],Potency [3],outcome [4],Potency [5],activation [6],Potency [7],Potency [8],max response [9],Potency [10],Potency [11],Potency [12],Potency [13],Potency [14],Potency [15],Potency [16],Potency [17],Potency [18],outcome [19]
C/C=C1\C(=O)C[C@H]2[C@@H]3CCC4=CC(=O)CC[C@]4(C)[C@H]3CC[C@]12C,inactive,25.1 µM (active),inactive,inactive,inactive,-0.115% (inactive),33.5 µM (active),–,–,–,–,–,–,–,–,–,–,–,–
Oc1ccc2cc(SSc3ccc4cc(O)ccc4c3)ccc2c1,15.8 µM (active),inactive,–,inactive,66.8 µM (active),–,–,50.1 µM (active),-6.62% (inactive),–,–,–,–,–,–,–,–,–,–
O=[N+]([O-])c1cc([N+](=O)[O-])c2ccc(S(=O)(=O)O)cc2c1O,–,inactive,inactive,–,inactive,–,–,inactive,–,inactive,inactive,inactive,inactive,inactive,inactive,inactive,inactive,–,–
Cc1cc(O)c(C(C)(C)C)cc1Sc1cc(C(C)(C)C)c(O)cc1C,–,31.6 µM (active),–,–,10.6 µM (active),-3.69% (inactive) and -11.4% (inactive),4.22 µM (active),39.8 µM (active),–,39.8 µM (active),31.6 µM (active),50.1 µM (active),50.1 µM (active),31.6 µM (active),31.6 µM (active),39.8 µM (active),18.8 µM (active),inactive,–
O=C1OC(O)C(C(Cl)Cl)=C1Cl (stereo unspecified),–,31.6 µM (active),15.8 µM (active),–,inactive,-0.209% (inactive),–,20 µM (active),-3.61% (inactive),20 µM (active),25.1 µM (active),25.1 µM (active),25.1 µM (active),25.1 µM (active),15.8 µM (active),12.6 µM (active),26.6 µM (active),–,inactive
O=C=Nc1ccc(Cc2ccc(N=C=O)cc2)cc1,–,–,inactive,inactive,inactive,–,inactive,inactive,1.83% (inactive) and 4.61% (inactive),inactive,inactive,inactive,inactive,inactive,inactive,inactive,inactive,inactive,inactive
CC(=O)Nc1ccc(C(=O)CCl)cc1,–,15.8 µM (active),–,–,inactive,3.94% (inactive),9.44 µM (active),5.01 µM (active),–,3.98 µM (active),6.31 µM (active),7.94 µM (active),7.94 µM (active),5.01 µM (active),3.98 µM (active),3.16 µM (active),18.8 µM (active),–,–
Nc1ccc2cc3ccccc3cc2c1,–,inactive,inactive,–,3.76 µM (active),–,inactive,inactive,–,inactive,inactive,inactive,inactive,inactive,inactive,inactive,inactive,–,–
c1cc(OCC2CO2)cc(OCC2CO2)c1 (stereo unspecified),–,–,–,inactive,–,4% (inactive) and -2.73% (inactive),–,–,-8.72% (inactive) and -4.5% (inactive),–,–,–,–,–,–,–,–,–,inactive
C=C(C)c1ccccc1,–,inactive,inactive,–,inactive,–,inactive,inactive,0.462% (inactive),inactive,inactive,inactive,inactive,inactive,inactive,inactive,inactive,inactive,inactive
